# Mcl1-Bid inh: disrupts binding of human Mcl-1 to Bid peptide; Q07820; TR-FRET Mcl-1/Bid-Dy647 peptide binding, 1536-well; inhibition, % at 21.7 µM; 220,000 compounds, 0.97% hits; AID 1021;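 active means compounds that cut the binding signal by more than half at the single screening dose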;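 further: His-tagged Mcl-1 with europium anti-His antibody binding Bid BH3 peptide; 0% = Mcl-1 plus peptide wells and 100% = peptide-only wells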
# Target sequence (Q07820 whole entry, looked up): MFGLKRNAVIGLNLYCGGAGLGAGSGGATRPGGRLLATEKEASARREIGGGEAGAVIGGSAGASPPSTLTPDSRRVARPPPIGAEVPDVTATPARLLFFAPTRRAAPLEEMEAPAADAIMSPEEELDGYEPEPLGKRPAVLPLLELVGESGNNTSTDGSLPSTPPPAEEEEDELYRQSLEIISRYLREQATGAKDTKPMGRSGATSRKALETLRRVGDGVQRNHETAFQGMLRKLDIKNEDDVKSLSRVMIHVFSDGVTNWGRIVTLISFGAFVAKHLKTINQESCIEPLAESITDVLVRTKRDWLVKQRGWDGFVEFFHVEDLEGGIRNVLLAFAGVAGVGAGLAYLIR
# Mcl-1 Bim block: inhibitors of Bim-Mcl-1 interaction, human; Q07820; Bead-based flow cytometry, Bim peptide-Mcl-1 binding; inhibition, % at 10 µM; 190,000 compounds, 0.1% hits; AID 1009; in the data active means inhibition above about 40%;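 further: 0% = no compound tracer wells and 100% = peptide blocker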
# NCF1 inh: p47phox (human) inhibition. inhibition, % at 24.7 µM. 220,000 compounds, 0.53% hits. p47phox/p22phox peptide binding, fluorescence polarization, 2 h. P14598;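 further: 0% = p47phox with labelled peptide and 100% = labelled peptide alone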
# eIF4E 4G PPI: inhibitors of eIF4E and eIF4G interaction in translation initiation. P63073+Q04637. TR-FRET eIF4E-eIF4GI(517-606) binding, 2 h. inhibition, % at 21.7 µM. 220,000 compounds, 0.37% hits;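 further: 0% = full FRET control wells and 100% = background wells lacking eIF4GI fragment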
# Mcl1-Noxa inh: Mcl-1/Noxa interaction inhibition; 220,000 compounds, 1.5% hits; AID 1022; inhibition, % at 21.7 µM; TR-FRET Mcl-1/Noxa peptide binding, 2 h;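 active means compounds that cut the protein-peptide binding signal by more than 50% relative to plate controls in a single-dose test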;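 further: His-tagged Mcl-1 with rhodamine Noxa BH3 peptide and terbium anti-His antibody; 0% = Mcl-1 plus Noxa peptide wells and 100% = peptide-only wells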
# 14-3-3 Bad PPI: disrupts binding of bovine 14-3-3 zeta to phospho-Bad peptide; 220,000 compounds, 0.71% hits; inhibition, % at 21.7 µM; TR-FRET 14-3-3zeta/Dy647-pBad peptide displacement, 1 h; P63103; AID 781;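 active means inhibition above about 70%, limit read from the data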;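 further: 0% = full 14-3-3 plus peptide FRET controls and 100% = background without 14-3-3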
# Target sequence (P63103 whole entry, looked up): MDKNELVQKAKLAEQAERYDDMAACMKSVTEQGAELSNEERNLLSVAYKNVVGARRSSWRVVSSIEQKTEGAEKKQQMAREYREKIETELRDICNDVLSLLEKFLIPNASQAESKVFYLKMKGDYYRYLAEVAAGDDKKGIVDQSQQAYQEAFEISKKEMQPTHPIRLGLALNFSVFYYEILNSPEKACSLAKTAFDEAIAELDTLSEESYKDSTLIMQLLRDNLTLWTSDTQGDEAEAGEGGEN
# Active calls of the source: *; · = no result shown; [ ] = dose if it differs, or a comment. Rows were chosen to be rich in hits. Some 3.4% of all compounds tested hit in one or more screens of this group.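 How the source made its calls, unless noted: active means inhibition above about 30% (limit read from the data); inactive means the rest.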
SMILES,Mcl1-Bid inh,Mcl-1 Bim block,NCF1 inh,eIF4E 4G PPI,Mcl1-Noxa inh,14-3-3 Bad PPI
CC(C)(C)c1cc(C(c2cccnc2)N2CCN(CCO)CC2)cc(C(C)(C)C)c1O (stereo not given),55*,-11,11,8,42,8
CC(=O)c1cccc(NC(=O)Nc2cc3sccc3n2C)c1,-32,0,-11,5,71*,-4
CCN(CC)C(=O)c1ccc2c(c1[N+](=O)[O-])C(=O)c1ccccc1C2=O,2,-6,-11,1,7,-2
COC(=O)CSc1n[nH]c(-c2cccnc2)n1,-2,-2,-12,1,16,22
CC(=O)Nc1sc(NC(=O)c2ccc(Cl)cc2)nc1-c1cccs1,-19,-1,-10,-6,31,-7
CC(=O)N(C)C1=C(O)c2ccccc2C(=O)C1=O,5,0,5,-4,6,70*
O=C(OCc1ccccc1)/C(=C/c1ccc(Cl)cc1)NC(=O)c1ccccc1Cl,-6,-1,-3,0,0,80*
CCOC(=O)c1c(C)[nH]c(C)c1C(=O)COc1ncnc2cc([N+](=O)[O-])ccc12,-24,9,-13,0,28,-10
Cc1ccc(/C=N/NC(=O)c2ccoc2C)o1,-23,-2,-10,-1,14,-1
O=S(=O)(NCc1cccnc1)c1cccs1,-8,0,-7,4,-9,-1
Nc1cc(N)nc(SCC(=O)N2CCN(S(=O)(=O)c3ccccc3)CC2)n1,-32,·,-8,-12,-1,-3
S=c1[nH]nc(-c2ccc(Cl)cc2)n1/N=C/c1ccco1,-120,·,-1,2,23,3
CCn1cc(/C=N/NC(=O)c2cc3c(ccc4ccccc43)o2)c2ccccc21,-16,-1,-10,-14,-4,-8
CCc1ccc(C(=O)NNC(=O)OC)cc1,0,0,5,72*,11,-14
O=C(CSc1nc2ccccc2c(=O)n1Cc1ccco1)NCc1ccco1,-7,-3,-7,10,38,88*[fluorescence artefact?]
CC(C)[C@H]1C=C(C(=O)O)O[C@@H](OCCCCO)C1,-15,·,-20,8,-1,1
CC(C)Nc1nnc(SC(C)C(=O)NCc2ccc3c(c2)OCO3)s1 (stereo not given),-13,-4,4,1,15,-2
O=C(CSc1nnc2c(n1)[nH]c1ccccc12)NCc1ccco1,-27,-6,7,4,73*,-5
O=C(NCc1ccco1)c1c2c(nc3ccccc13)CCC2,-41,-3,2,·,102*,·
C=C(C)Cn1c(Sc2nnc(C)s2)nc2c1c(=O)[nH]c(=O)n2C,89*,0,-9,5,-17,-9
COc1cccc(N=c2oc3c(C)ncc(CO)c3cc2C(=O)Nc2ccccc2OC)c1,49,3,9,-53,-35,91*[fluorescence artefact?]
CCCCn1c(N)c(N(CC)C(=O)CSc2nnnn2-c2cc(C)ccc2C)c(=O)[nH]c1=O,-17,-3,-4,1,-15,-8
O=C(Nc1ccc(Oc2ccc3c(c2)C(=O)N(c2ccc(O)cc2)C3=O)cc1)c1cccs1,66*,-2,-37,-4,-62,63
COc1ccc(CNC(=O)Cc2csc(Nc3nc(=S)[nH]c4ccccc34)n2)cc1,34,0,-12,-2,-3,9
CCOC(=O)c1c(CSc2ccsc2)n(C)c2cc(Br)c(O)c(CN(C)C)c12,-124,·,-10,8,60*,2
SMILES,Mcl1-Bid inh,Mcl-1 Bim block,NCF1 inh,eIF4E 4G PPI,Mcl1-Noxa inh,14-3-3 Bad PPI
Cc1nc(N2CCN(C)CC2)c2sc(=S)n(C)c2n1,-25,0,106*,6,17,-1
COC(=O)N/N=C/c1cn(Cc2ccc(F)cc2)c2ccccc12,-36,·,-3,-1,16,-13
CNc1nc(N)c(C(=O)C23CC4CC(CC(C4)C2)C3)s1,-74,0,-3,0,11,-8
CCOc1ccc(CNc2ccc(N3CCCC3)cc2)cc1,-29,6,21,9,66*,-18
O=C(O)/C=C/c1cccc(OCc2ccccc2)c1,4,0,-1,5,12,-2
CC1(C)Cc2c(sc3ncn(N)c(=N)c23)CO1,-61,-1,-9,2,11,5
CCO[C@@H]1OC(C(=O)O)=C[C@H](c2ccc(Br)cc2)[C@H]1CCCO,-8,0,·,3,-8,2
COc1ccc(-n2nc(C(=O)Nc3nc4ccc(OC)cc4s3)c3ccccc3c2=O)cc1,24,-5,38*,-6,6,48
O=C(CSc1nc2ccccc2c(=O)n1-c1ccccc1)NCc1ccc2c(c1)OCO2,-51,-3,53*,·,13,·
COc1ccc(-c2ccc(-c3noc(-c4ccccc4)n3)c(OC)n2)cc1,-6,1,-44,-1,-11,-5
O=C(Cn1nnc2ccccc2c1=O)Nc1cccc(S(=O)(=O)N2CCOCC2)c1,-12,1,-8,-2,28,6
O=C(/C=C/c1cccc([N+](=O)[O-])c1)Nc1ccc(NC(=O)c2cccs2)cc1,81*,1,-6,11,59*,51
CCOC(=O)CN1C(=O)CCSc2ccc(Cl)cc21,-17,0,-13,-3,2,0
CCCSC1=N/C(=C\C=C\c2ccco2)C(=O)S1,5,0,-8,3,76*,-1
COc1cc2c(C)nc3onc(-c4ccccc4)c3c2cc1OC,-20,4,-18,-3,22,3
Cc1ccc(C(=O)Nc2cc3ccccc3oc2=O)cc1,-30,-1,0,0,-9,-4
O=C(COC(=O)c1ccco1)Nc1ccccc1[N+](=O)[O-],-19,0,-6,-1,20,-12
CN1CCN(CC(=O)NC2CCCCC2)CC1,54*,-1,-2,0,12,71*

# Compound activity deposited in PubChem by several laboratories.
